The nature of this experiment: chemical genetic growth profiling, strain panel (AID 1159580).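 Also: tested at 20 µM; growth read once vehicle control cultures reached saturation at 30 °C; 1 = growth at the plate median or of vehicle wells; lower values mean less growth of the strain.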 To be noted: growth OD.
Where [1] appears, read: S. cerevisiae deletion strains, locus YAL013W, strain DEP1, active compounds read low.
Setting [2] is: S. cerevisiae deletion strains, locus YDR150W, strain NUM1, active compounds read low.
Where [3] appears, read: S. cerevisiae deletion strains, locus YGR229C, strain SMI1, active compounds read low.
The mark [4] stands for this setting: S. cerevisiae deletion strains, locus YHR030C, strain SLT2, active compounds read low.
Setting [5] is: S. cerevisiae deletion strains, locus YJR075W, strain HOC1, active compounds read low.
Setting [6] is: S. cerevisiae deletion strains, locus YNL322C, strain KRE1, active compounds read low.
Setting [7] is: S. cerevisiae deletion strains, locus YPL055C, strain LGE1, active compounds read low.
The mark [8] stands for this setting: S. cerevisiae deletion strains, locus YPL241C, strain CIN2, active compounds read low.
[9] abbreviates: S. cerevisiae deletion strains, locus YAL040C, strain CLN3, active compounds read low.
Setting [10] is: S. cerevisiae deletion strains, locus YCL061C, strain MRC1 (second series), active compounds read low.
[11] abbreviates: S. cerevisiae deletion strains, locus YDR363W, strain ESC2, active compounds read low.
The mark [12] stands for this setting: S. cerevisiae deletion strains, locus YER002W, strain NOP16, active compounds read low.
Setting [13] is: S. cerevisiae deletion strains, locus YMR307W, strain GAS1, active compounds read low.
The mark [14] stands for this setting: S. cerevisiae deletion strains, locus YNL175C, strain NOP13, active compounds read low.
The mark [15] stands for this setting: S. cerevisiae deletion strains, locus YNL197C, strain WHI3, active compounds read low.
[16] abbreviates: S. cerevisiae deletion strains, locus YNL224C, strain SQS1, active compounds read low.
The mark [17] stands for this setting: S. cerevisiae deletion strains, locus YOR083W, strain WHI5 (second series), active compounds read low.
[18] abbreviates: S. cerevisiae deletion strains, locus YNL128W, strain TEP1, active compounds read low.

Structures are written as SMILES. Among all 5,500 compounds or so, about 2,000 (36%) were called active. About 18% were inconclusive and are not listed. Some of the results follow. Values without a mark were called inactive. Rule as the data show it: active = normalized growth mostly below about 0.91 (no sharp cut-off); inconclusive = no clear call, values can overlap the other calls; inactive = mostly above about 0.92.

With `CCOC(=O)c1cnc2cc(C)nn2c1C`, the normalized growth under setting [1] was 0.994; the normalized growth (S. cerevisiae deletion strains, locus YBR229C, strain ROT2, active compounds read low) was 0.994; the normalized growth (S. cerevisiae deletion strains, locus YCL061C, strain MRC1, active compounds read low) was 0.999; the normalized growth (S. cerevisiae deletion strains, locus YDL101C, strain DUN1, active compounds read low) was 0.997; the normalized growth under setting [2] was 0.964; the normalized growth (S. cerevisiae deletion strains, locus YEL061C, strain CIN8, active compounds read low) was 0.997. Besides, the normalized growth (S. cerevisiae deletion strains, locus YGR078C, strain PAC10, active compounds read low) was 1; the normalized growth under setting [3] is 0.983; the normalized growth under setting [4] was 0.986; the normalized growth (S. cerevisiae deletion strains, locus YHR087W, strain rtc3, active compounds read low) was 1.01; the normalized growth (S. cerevisiae deletion strains, locus YJL187C, strain SWE1, active compounds read low) is 1.01; the normalized growth (S. cerevisiae deletion strains, locus YJR043C, strain POL32, active compounds read low) is 1.01. Further, the normalized growth is 0.998 under setting [5]; 0.992 (S. cerevisiae deletion strains, locus YKL190W, strain CNB1, active compounds read low); 0.987 (S. cerevisiae deletion strains, locus YLR039C, strain RIC1, active compounds read low); 1 (S. cerevisiae deletion strains, locus YLR058C, strain SHM2 (second series), active compounds read low); 0.944 (S. cerevisiae deletion strains, locus YLR085C, strain ARP6, active compounds read low); 0.99 (S. cerevisiae deletion strains, locus YLR262C, strain YPT6, active compounds read low). Besides, the normalized growth (S. cerevisiae deletion strains, locus YML094W, strain GIM5, active compounds read low) was 0.953; the normalized growth (S. cerevisiae deletion strains, locus YMR219W, strain ESC1, active compounds read low) was 0.991; the normalized growth (S. cerevisiae deletion strains, locus YMR263W, strain SAP30, active compounds read low) was 1; the normalized growth (S. cerevisiae deletion strains, locus YNL298W, strain CLA4 (second series), active compounds read low) is 0.996; the normalized growth under setting [6] was 0.994; the normalized growth (S. cerevisiae deletion strains, locus YNR030W, strain Alg12, active compounds read low) was 0.981. Besides, the normalized growth is 0.965 (S. cerevisiae deletion strains, locus YOL006C, strain TOP1, active compounds read low); 0.909 under setting [7]; 0.956 under setting [8]; 1.01 (S. cerevisiae deletion strains, locus YPR135W, strain CTF4, active compounds read low); 0.991 (S. cerevisiae strains, strain wild type, active compounds read low).

Consider `CCOC(=O)c1cnc2c(cnn2CC)c1NN=C(C)C`, for which the normalized growth is 0.918 under setting [1]; 1.01 under setting [9]; 0.943 (active) under setting [10]; 0.918 under setting [11]; 0.959 under setting [12]; 0.76 (active) under setting [3]. Further, the normalized growth is 0.856 (active) under setting [13]; 0.909 (S. cerevisiae deletion strains, locus YNL153C, strain GIM3, active compounds read low); 0.961 under setting [14]; 0.976 under setting [15]; 0.97 under setting [16]; 0.844 (active) under setting [17]. Besides, the normalized growth is, setting by setting: under setting [7], 0.966; under setting [8], 0.964.

For `CCCCNc1c(C(=O)OCC)c(C)nc2c1cnn2CC`, the normalized growth under setting [9] is 0.933; the normalized growth under setting [10] is 0.998; the normalized growth under setting [2] was 0.999; the normalized growth under setting [11] is 1.01; the normalized growth under setting [12] was 0.998; the normalized growth under setting [3] was 1.01. Besides, the normalized growth was 1.01 under setting [5]; 0.998 under setting [13]; 0.959 under setting [18]; 0.941 under setting [14]; 0.947 under setting [15]; 0.951 under setting [16]. Moreover, the normalized growth under setting [6] was 1, the normalized growth under setting [17] is 0.845 (active), the normalized growth under setting [7] is 1.01 and the normalized growth under setting [8] is 0.993.

On to `CCN(CC)CC#CCOC(=O)C(O)(c1ccccc1)C1CCCCC1` (stereo not given), for which the normalized growth is, setting by setting: under setting [1], 1; under setting [9], 1; under setting [10], 1; under setting [2], 1; under setting [11], 1.01; under setting [12], 1.06. In addition, the normalized growth under setting [4] is 0.985; the normalized growth (S. cerevisiae deletion strains, locus YHR079C, strain IRE1, active compounds read low) is 0.996; the normalized growth (S. cerevisiae deletion strains, locus YJL095W, strain BCK1, active compounds read low) was 1.05; the normalized growth (S. cerevisiae deletion strains, locus YJR066W, strain TOR1, active compounds read low) was 0.927; the normalized growth (S. cerevisiae deletion strains, locus YLR113W, strain HOG1, active compounds read low) is 1.04; the normalized growth under setting [18] is 1.11 [resistant] (active). Further, the normalized growth was 1.06 under setting [14]; 0.96 (S. cerevisiae deletion strains, locus YNL183C, strain NPR1, active compounds read low); 1.05 under setting [15]; 1.02 under setting [16]; 0.998 under setting [17]; 0.989 (S. cerevisiae deletion strains, locus YOR231W, strain MKK1, active compounds read low). Besides, the normalized growth is 1 under setting [7]; 1 under setting [8]; 1 (S. cerevisiae deletion strains, locus YPL256C, strain CLN2, active compounds read low).

For the origin of these results see PubChem BioAssay AID1159580 (chemical genetic matrix, 2015).
